Results from PubChem BioAssay AID2314 (National Center for Advancing Translational Sciences (NCATS), 2010).
About 37,000 (12%) of roughly 300,000 compounds were called active. The sample holds actives, similar compounds and a random draw of the others, so the mix is not that of the screen. Values without a mark were called inactive. No stated cut-off is given here; in the data, active means max response mostly above about 13% (no sharp cut-off); inactive means mostly below about 14%.

test: Cycloheximide Counterscreen for Small Molecule Inhibitors of Shiga Toxin; settings: cell reporter, cycloheximide protein synthesis inhibition counterscreen; hits give high values; further: read at 38.3 µM for the half of the compounds with a filed dose; 0% is about no effect

Compound | max response
O=C(NCc1ccccc1)C1=C[C@H](C2CC2)C[C@H](OCc2ccc(CO)cc2)O1 | -2.61%
O=C(O)CC(Cc1ccccc1)C(=O)Nc1ccc([N+](=O)[O-])cc1 (configuration not stated) | 11.6%
Cn1c(=O)n(C)c2cc(S(=O)(=O)N3CCCc4ccccc43)ccc21 | -0.606%
O=C(Cc1c(Cl)cccc1Cl)NC1CC1 | -4.84%
Cc1ccc(NC(=O)c2oc(=O)c3ccccc3c2-c2ccccc2)c(C)c1 | -5.99%
CCc1nc2nc(C)c(NS(=O)(=O)c3ccc4c(c3)CCCC4)c(=O)n2[nH]1 | 1.61%
O=C(/C=C/c1ccccc1)c1ccoc1 | 40.4% (active)
Cc1ccnc2nc(C(=O)Nc3nnc(-c4ccccc4)o3)nn12 | 23.5% (active)
CC(=O)Nc1ccc(S(=O)(=O)N(C)c2nc3ccccc3nc2Cl)cc1 | 18%
Cc1ccc(Cl)cc1NC(=O)CN1CCN(S(=O)(=O)N2CCOCC2)CC1 | -6.26%
CC(C)N(C(=O)CSc1nc(COc2ccccc2)nc2ccccc12)C(C)C | 9.79%
CC(C)CC(=O)N/C(N)=N/c1nc2ccccc2s1 | 44.8% (active)
CC(=O)[C@@]12O[C@@H]1C[C@H]1[C@@H]3CC[C@H]4C[C@@H](O)CC[C@]4(C)[C@H]3CC[C@@]12C | -5.5%
CCOc1ccc2nc(NC(=O)c3cc([N+](=O)[O-])ccc3N3CCOCC3)sc2c1 | 11.9%
CCCC(C(=O)NC1CCCC1)N(C(=O)Cn1nnc(-c2ccc(C)o2)n1)c1cccc(O)c1 (configuration not stated) | -3.39%
Cc1ccccc1OCC(=O)NNC(=O)c1cc(S(=O)(=O)N(C)C)ccc1N1CCCC1 | -2.55%
CCC(=O)OCc1c(C(F)(F)F)nn(C)c1Oc1cccc(C(F)(F)F)c1 | -1.08%
Cc1cc(S(=O)(=O)Nc2ccc(C(=O)NCC(c3ccco3)N3CCCC3)cc2)ccc1F (configuration not stated) | 0.909%
C=CCn1c(=S)sc2c(=O)[nH]c(C)nc21 | 6.52%
COc1cc(OC)c2c(C)cc(=O)oc2c1C(CCN1CCCCC1)c1ccc(N(C)C)cc1 (configuration not stated) | -1.45%
CCN(C(=O)CN1CCN(Cc2ccccc2)CC1)c1c(N)n(Cc2ccccc2)c(=O)[nH]c1=O | -1.94%
Cc1ccccc1C(=O)Nc1ccccc1NC(=O)c1ccccc1C | -4.55%
COc1cc(-c2c(-c3ccc4c(c3)OCO4)noc2C)ccc1F | 31.7% (active)
CCCCCCCCC(=O)NCCOc1ccccc1 | -1.44%
Cc1ccc(C(=O)c2ccc(N3CCN(C)CC3)c([N+](=O)[O-])c2)cc1 | 18.7% (active)
CCCC(O)(CCC)C(=O)NN(C(=O)CCl)c1cccc(C)c1 | 4.6%
COc1ccc(-n2nc(C(=O)NCC(=O)N3CCCCCC3)c3ccccc3c2=O)cc1Cl | 1.06%
